Binding response (% of control) data for 31 compounds are collected here from PubChem BioAssay AID1441 (NMMLSC, 2008).

Hit rate of the full screen: of about 220,000 compounds, about 830 (0.38%) were called active. The full list was thinned out, with actives kept by preference. Values without a mark were called inactive. How the calls were made is not given here.

The assay deals with Regulator of G-protein signaling 16 (Homo sapiens) + Guanine nucleotide-binding protein G(o) subunit alpha (Homo sapiens) (UniProt O15492+P09471). In words: modulators of RGS16 binding to Galphao, primary screen, biochemical, human proteins, multiplexed bead flow cytometry (AID 1441).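 Further: Galphao activated by GDP with aluminum fluoride before binding.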 The note with it: bead-based flow cytometry RGS16-Galphao binding, fluorescence; at 10 µM; actives lie on both sides. For orientation: A flow cytometer gives signals particle by particle.
Sequence of Regulator of G-protein signaling 16 (Homo sapiens) + Guanine nucleotide-binding protein G(o) subunit alpha (Homo sapiens) (O15492 whole entry, looked up): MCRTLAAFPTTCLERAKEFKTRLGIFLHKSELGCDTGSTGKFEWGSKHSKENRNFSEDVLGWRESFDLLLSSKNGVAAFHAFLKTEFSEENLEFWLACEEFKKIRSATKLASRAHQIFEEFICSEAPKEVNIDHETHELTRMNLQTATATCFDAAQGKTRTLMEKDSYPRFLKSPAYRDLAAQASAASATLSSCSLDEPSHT
Sequence of Regulator of G-protein signaling 16 (Homo sapiens) + Guanine nucleotide-binding protein G(o) subunit alpha (Homo sapiens) (P09471 whole entry, looked up): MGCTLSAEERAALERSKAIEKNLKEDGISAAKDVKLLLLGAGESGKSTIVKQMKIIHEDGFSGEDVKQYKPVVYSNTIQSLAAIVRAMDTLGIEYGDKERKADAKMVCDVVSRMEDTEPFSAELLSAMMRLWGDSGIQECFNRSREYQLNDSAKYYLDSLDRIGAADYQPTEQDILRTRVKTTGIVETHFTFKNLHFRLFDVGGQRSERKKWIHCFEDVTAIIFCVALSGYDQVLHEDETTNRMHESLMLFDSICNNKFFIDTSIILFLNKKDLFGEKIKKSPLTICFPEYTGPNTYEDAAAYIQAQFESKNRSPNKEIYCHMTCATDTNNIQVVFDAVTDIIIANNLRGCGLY
Take `O=C(Cn1cnc2cc([N+](=O)[O-])ccc2c1=O)NC(=O)NCc1ccccc1`: the binding response (% of control) is 112%.

Consider `O=C(COC(=O)/C=C/c1ccc2c(c1)OCO2)NC1CCS(=O)(=O)C1` (stereo unspecified), for which the binding response (% of control) is 98.5%. Consider `CC(C)(C)NC(=O)COC(=O)c1cc(Cl)ccc1[N+](=O)[O-]`, for which the binding response (% of control) is 100%. Consider `CCS(=O)(=O)c1cc([N+](=O)[O-])c(Sc2ccccc2N)s1`, for which the binding response (% of control) is 91.4%. For `O=C(OCC(=O)N1CCN(C(=O)c2ccco2)CC1)c1ccccc1Cc1ccccc1` the value was 82.8%; for `O=C(NCc1ccc(F)cc1)C1CCC(CNc2c(N3CCOCC3)c(=O)c2=O)CC1` (stereo unspecified), 3.97% (active).

As for `O=C(Nc1cccc(-c2nc3ccccc3[nH]2)c1)c1ccc(C(=O)Nc2cccc(-c3nc4ccccc4[nH]3)c2)cc1`, the binding response (% of control) is 219% [activator] (active). Consider `O=C(O)C#Cc1cccc2ccccc12`, for which the binding response (% of control) was 103%. On to `O=C(CN1CCCCC1)N1c2ccccc2Sc2ccc(C(F)(F)F)cc21`, for which the binding response (% of control) was -6.83% (active).

As for `COC(c1ccccc1)c1nnc(CCC(=O)N2CCN(CCOc3ccccc3)CC2)o1` (stereo unspecified), the binding response (% of control) is 101%.

Take `CCOC(=O)C1Sc2[nH]c(=O)sc2C(c2ccc(Cl)cc2)C1C(=O)OCC` (stereo unspecified): the binding response (% of control) was -39.2% (active).

Regarding `Cn1c(CCCOc2ccc(Cl)cc2Cl)n[nH]c1=S`, the binding response (% of control) was 101%. In the case of `COP1(=O)C[C@@H](O)[C@@H](O)[C@@H](COCc2ccccc2)O1` (stereo partly specified), the binding response (% of control) is 103%.

With `Clc1ccc(C2CC(c3cccs3)n3ncnc3N2)cc1Cl` (stereo unspecified), the binding response (% of control) was 103%. Consider `COC(=O)c1ccc(/C=N\n2c(C)nnc2C)cc1`, for which the binding response (% of control) was 82.2%. Turning to `S=c1[nH]nc(-c2cccs2)n1/N=C/c1cn(-c2ccccc2)nc1-c1ccc(Cl)cc1`, the binding response (% of control) is 98.8%.

For the compound `COc1ccc(CCNC(=O)c2ccc(CS(=O)(=O)c3ccc(Br)cc3)o2)cc1OC`, the binding response (% of control) was 107%.

Take `CN(c1ccccc1)c1ccc(/C=c2\s/c(=C(/C#N)C(=O)C(C)(C)C)n(Cc3ccco3)c2=O)cc1`: the binding response (% of control) is 551% [activator] (active). As for `N#Cc1c(N2CCCCC2)nc(N)c2c(N)nc(SCC(=O)O)cc12`, the binding response (% of control) was 114%. `CC(NC(=O)C1CCC(CNc2c(N3CCOCC3)c(=O)c2=O)CC1)c1ccccc1` (stereo unspecified): the binding response (% of control) was 99.6%. Turning to `COc1ccc(C2CC(c3ccccc3)Nc3ncnn32)cc1` (stereo unspecified), the binding response (% of control) is 103%. As for `CN(C(=O)COC(=O)c1cc(-c2ccco2)nc2ccccc12)C1CCS(=O)(=O)C1` (stereo unspecified), the binding response (% of control) is 89.7%.

`O=C(COc1ccc(Cl)cc1)N1CCN(c2cccc(C(F)(F)F)c2)CC1`: the binding response (% of control) was 107%. For `Cc1cc(C(=O)N/N=C/c2cc([N+](=O)[O-])cc(C)c2O)n[nH]1`, the binding response (% of control) is 78.3%. `CCCNC(=O)c1c(Cl)cnn1-c1ccc(C)cc1`: the binding response (% of control) is 99.5%.

Regarding `CCC(=O)Nc1c(S(=O)(=O)c2ccccc2)c2nc3ccccc3nc2n1Cc1ccccc1`, the binding response (% of control) was 13.9% (active). `CC(C)CC(=O)NC(=S)Nc1cc(C(=O)O)ccc1Cl`: the binding response (% of control) is 103%.

`O=S(=O)(c1ccccc1)N(CC(O)CN1CCCCC1)c1ccccc1` (stereo unspecified): the binding response (% of control) is 96.4%.

As for `CCCn1c(C)cc(C(=O)COC(=O)c2c(C)nn(-c3ccccc3)c2C)c1C`, the binding response (% of control) was -33.9% (active).

Consider `COc1ccc(CC(=O)n2nc(-c3cccnc3)nc2N)cc1`, for which the binding response (% of control) is 93.8%. On to `Cc1ccsc1C1C(C#N)=C(N)OC2=C1C(=O)CC(C)(C)C2` (stereo unspecified), for which the binding response (% of control) is 118%.
